# From PubChem BioAssay AID652106 (National Center for Advancing Translational Sciences (NCATS), 2013)
# The campaign covered roughly 370,000 compounds. About 500 (0.14%) were called active. A call without a number means that no potency is given here. Inconclusive results (about 2%) are left out. The call rests on the fitted dose curve; in most records, active means well fitted activation curve with a large enough effect; inconclusive means small, poorly fitted or top-dose-only effect; inactive means no such curve, though single readings can be large or run the other way. Many of the other results were omitted from the sample, so actives are more common in it than they were.
# Assay: qHTS of alpha-syn Inhibitors; further: nearly all actives have a fitted effect of over 65% in size
# Settings: Yeast expressing alpha-synuclein, BacTiter-Glo, 24 h; Potency: growth rescue; series mostly up to 46.1 µM
# Text: The goal of this project is to identify new chemical probes capable of reversing the toxicity associated with the Parkinson disease-related protein, alpha-synuclein. Compounds will be selected on their ability to restore growth in yeast cells expressing toxic levels of alpha-synuclein. These compounds will provide a complementary approach to deciphering the tangled mechanisms of toxicity and protection that we have uncovered through genome-wide genetic screens and are beginning to uncover in a large-scale proteomics analysis with mass spectroscopy. To this end, a miniaturized assay was developed to be screened against the Molecular Libraries Small Molecule Repository (MLSMR) to discover alpha-synuclein inhibitors. Please note that in the set-up this yeast-based assay compounds that inhibit as alpha-syn, have a read-out as activators. NIH Chemical Genomics Center [NCGC] NIH Molecular Libraries Probe Centers Network [MLPCN] MLPCN Grant: NS060957 Assay Submitter (PI): Susan Lindquist, Whitehead Institute/MIT
# Dispense 2.5 microL yeast galactose medium per 1536-well plate, pin compound, dispense 2.5 microL alpha-synuclein expressing yeast in galactose medium at OD600=0.02 (pregrown in raffinose medium to mid-log phase) per well, incubate for 24 hr at 30 deg C, and cell growth will be measured using 5 microL of Bactiter/Glo reagent to entire plate and read using Luminescence Protocol in ViewLux.
# Potency means the concentration at half of the fitted maximal effect.
row,Structure (SMILES),Potency
1,COc1ccc(NC(=O)Nc2cccc3cccnc23)cc1,inactive
2,Cc1ncoc1C(=O)NCC1=C(c2cccc3ccccc23)C[C@@H]2CC[C@H]1N2Cc1ccco1,inactive
3,C[C@@H]1C[C@@H]2O[C@H]2/C=C\C=C\C(=O)Cc2c(Cl)c(O)cc(O)c2C(=O)O1,7.94 µM (active)
4,O=C(O)/C=C/c1ccc2c(c1)OCO2,inactive
5,O=C(NCC1=C(c2ccc3ccccc3c2)C[C@@H]2CC[C@H]1N2Cc1ccco1)c1cccs1,3.55 µM (active)
6,CC(=O)NCC1=C(c2ccc3ccccc3c2)C[C@@H]2CC[C@H]1N2Cc1ccco1,inactive
7,c1ccc(Cc2nn3c(Cn4cnc5ccccc54)nnc3s2)cc1,inactive
8,CC(=O)c1c(O)c(C)c(O)c(Cc2c(O)c3c(c(C(=O)/C=C/c4ccccc4)c2O)OC(C)(C)C=C3)c1O,inactive
9,N#Cc1c(Cl)c(Cl)c(Cl)c(C#N)c1Cl,inactive
